Measurements as given in PubChem BioAssay (Tox21).
Where “and” joins values, the source holds several entries; their conditions need not be identical. Equal entries are not always repeated. Inconclusive results are not listed. A call without a number means that no potency is given here. Where a structure was tested more than once in an assay, its records may differ in their call. Calls of active or inactive are those of the source. Calls follow the shape of the dose curve; as a rule, active = well fitted inhibition curve with a large enough effect in the signal ratio in the repeat runs, with a control signal flat; inconclusive = weak or mixed curves, or effect the other way; inactive = flat fitted curve, though single readings scatter; the % refers to the signal ratio.

molecular target: D(2) dopamine receptor (Homo sapiens) (UniProt P14416); test: Dopamine D2 receptor (DRD2) small molecule antagonists, cell-based qHTS assay (AID 1963595); details: HEK293-DRD2 cAMP HTRF antagonist mode; series mostly up to 92.4 µM
Description: National Center for Advancing Translational Sciences [NCATS]
Division of Preclinical Innovation [DPI]
U.S. Environmental Protection Agency [EPA]
National Institutes of Environmental Health Sciences [NIEHS]
National Toxicology Program [NTP]
U.S. Food and Drug Administration [FDA]
DRD2 is the D2 subtype of the dopamine receptor, which is coupled to Gi subtype of G protein-coupled receptor. This G protein-coupled receptor inhibits adenylyl cyclase activity. The DRD2-HEK293 cell line stably expressing D2 dopamine receptor can be used for screening agonists and antagonists of interactions between D2 and its ligands. The Hek293-DRD2 cAMP assay is based on HTRF technology. It measures changes of cAMP accumulation in response to Gi coupled GPCR activation or inhibition.
Tox21 Assay Protocol Summary:
DRD2-Hek293 cells were dispensed at 600 cells/3uL/well in 1536-well white plates using a Multidrop Dispenser. After the assay plates were incubated at a 37 C/5% CO2 incubator for 24 h, 1 uL of Ro20-1724 at final concentration of 0.1 mM was transferred to the assay plate by a Flying Reagent Dispenser. Following Ro20-1724 addition, 23 nL of compound dissolved in DMSO, positive controls or DMSO only was added to the assay plates via Wako pintool station. The assay plates were incubated at room temperature for 10 min. Next, 1 uL of mixture of NKH477 (final concentration at 200 nM) and quinpirole (final concentration at 12 nM) was added into the plates. After the assay plates were incubated at room temperature for an additional 30 min, 2.5 ul/well of cAMP-d2 and 2.5 ul/well of anti-cAMP-cryptate were added respectively into the assay plates using a Flying Reagent Dispenser. The plates were incubated at room temperature for 1 h. The fluorescence intensity in the plates was measured at 340 nm excitation and 665 & 620 nm emission by an Envision plate reader.
Potency is read from the fitted curve at half-maximal effect.

Sequence of D(2) dopamine receptor (Homo sapiens) (P14416 whole entry, looked up): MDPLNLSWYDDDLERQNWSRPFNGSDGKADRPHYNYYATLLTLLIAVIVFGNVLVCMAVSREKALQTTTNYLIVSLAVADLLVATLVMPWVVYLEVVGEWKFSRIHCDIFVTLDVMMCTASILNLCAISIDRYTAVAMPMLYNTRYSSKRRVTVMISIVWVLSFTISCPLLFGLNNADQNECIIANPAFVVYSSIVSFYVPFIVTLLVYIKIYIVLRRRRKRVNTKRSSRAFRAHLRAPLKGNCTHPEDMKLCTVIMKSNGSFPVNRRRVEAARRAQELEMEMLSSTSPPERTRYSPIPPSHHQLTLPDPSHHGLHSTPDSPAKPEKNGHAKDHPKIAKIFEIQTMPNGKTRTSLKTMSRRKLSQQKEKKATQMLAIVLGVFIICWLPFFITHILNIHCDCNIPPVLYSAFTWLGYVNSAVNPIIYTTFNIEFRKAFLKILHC

Structure (SMILES)	Potency
COCCOCCOC	inactive
CC(=O)Nc1nnc(S(N)(=O)=O)s1	inactive
Cc1cccc([N+](=O)[O-])c1C	inactive
Brc1cc(Oc2cc(Br)c(Br)c(Br)c2Br)c(Br)c(Br)c1Br	inactive
COc1cc(C=O)ccc1O	inactive
CCOCCOCCO	inactive
O=C1CCCCCN1	inactive
c1ccc2ccccc2c1	inactive
CCCOC(=O)c1cc(O)c(O)c(O)c1	inactive
CC(C)CCCCCCCOC(=O)CCCCC(=O)OCCCCCCCC(C)C	inactive
CCOC(=O)C(C#N)=C(c1ccccc1)c1ccccc1	inactive
OCCOCCOCCOCCO	inactive
CCCOCC(C)O (stereo not given)	inactive
O=C(O)C(=O)O	inactive
CCCCCCOC(C)=O	inactive
Cc1c(OCC(F)(F)F)ccnc1CS(=O)c1nc2ccccc2[nH]1 (stereo not given)	inactive
CCCc1cc(=O)[nH]c(=S)[nH]1	inactive
CCCc1c(OCCCCc2nn[nH]n2)ccc(C(C)=O)c1O	inactive
OCCc1ccccc1	inactive
CC(C)(C#N)c1cc(Cn2cncn2)cc(C(C)(C)C#N)c1	inactive

Structure (SMILES)	Potency
CC(=O)OC(C)(C)C1CC=C(C)CC1 (stereo not given)	inactive
CC(=O)Oc1ccc(C(c2ccc(OC(C)=O)cc2)c2ccccn2)cc1	inactive
Cc1cc(=O)[nH]c(C(C)C)n1	inactive
O=C(O)c1ccc(S(=O)(=O)N(Cl)Cl)cc1	inactive
CC(C)Cc1ccc(C(C)C(=O)O)cc1 (stereo not given)	inactive
CN(C)C(=O)Nc1ccc(Cl)c(Cl)c1	inactive
CCN(CC)C(=O)c1cccc(C)c1	inactive
O=C(c1ccc(O)cc1)c1ccc(O)cc1O	inactive
CCC(Cc1c(I)cc(I)c(N)c1I)C(=O)O (stereo not given)	inactive and 10.6 µM (active)
CCCCCCCCCC	inactive
Cc1cccc2n[nH]nc12	inactive
CCCCCCCCCCCCCC(=O)O	inactive
OC[C@H]1O[C@H](O[C@]2(CCl)O[C@H](CCl)[C@@H](O)[C@@H]2O)[C@H](O)[C@@H](O)[C@H]1Cl	inactive
CC(C)(CO)CO	inactive
O=C1CCCC1	inactive
NNc1ccc(C(=O)O)cc1	inactive
COc1cc(O)c(C(=O)c2ccccc2)cc1S(=O)(=O)O	inactive
Cc1nnc(NS(=O)(=O)c2ccc(N)cc2)s1	inactive
Cc1ccccc1C=O	inactive
Oc1cccc(O)c1	inactive
